For part of these data: Entries with a potency or affinity are not part of this list. Activity calls are given as the source filed them.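 How the source made its calls, unless noted: active means primary screen hit whose calcium fluorescence ratio, in both repeats, exceeds the weak agonist control mean by 3 SD; inactive means the rest.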

Assay [1] has as its system TRPC4 beta (transient receptor potential cation channel C4), mouse. Kind of assay: activators of mouse TRPC4 channel, confirmation, cell-based, Fluo4 calcium, HEK293 TRPC4beta/mu-opioid, duplicates, 10 µM (AID 2426;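 active means fluorescence ratio normalized to control raised more than 50% in primary screen plus both repeat runs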;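 on activation: percent rise of integrated ratio over buffer wells lacking compound which define 0%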). As to conditions: Fluo4 calcium fluorescence, at 10 µM; hits give high values.
Assay [2] deals with transient receptor potential cation channel C4 beta (TRPC4), mouse. Kind of assay: activators of mouse TRPC4 channel, confirmation, cell-based, second round, Fluo4, HEK293 TRPC4beta/mu-opioid, 1 µM (AID 2461;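 active means primary screen active and over 50% activation in each of two duplicate runs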). As to conditions: Fluo4 calcium fluorescence, at 1 µM; hits give high values.
Assay [3] has as its system TRPC4 (transient receptor potential cation channel C4 beta), mouse. Put plainly: positive allosteric modulators of mouse TRPC4, confirmation, cell-based, second round, Fluo-4, HEK293 TRPC4beta/mu-opioid, 1 µM (AID 2554;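 active means primary screen hit whose fluorescence ratio, in both repeats, exceeds the weak agonist control mean by 3 SD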). As to conditions: DAMGO EC20, Fluo-4 calcium flux, at 1 µM; hits give high values.
Assay [4] concerns TRPC4 beta (transient receptor potential cation channel C4), mouse. Put plainly: positive allosteric modulators of mouse TRPC4, confirmation, cell-based, Fluo-4, HEK293 TRPC4beta/mu-opioid (AID 2555). The note with it: DAMGO EC20, Fluo-4 calcium flux, at 10 µM; hits give high values. For orientation: A change in cytosolic calcium serves as a functional read-out for many receptors and channels.

Assay [5] concerns the target Short transient receptor potential channel 4 (Mus musculus) (UniProt Q9QUQ5). Kind of assay: inhibitors of mouse TRPC4 channel, confirmation, cell-based, Fluo4, HEK293 TRPC4beta/mu-opioid (AID 2636;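 active means calcium signal cut by more than 3 SD below the full-agonist control yet still positive, in both repeats and the earlier primary screen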). As to conditions: DAMGO, Fluo4 calcium flux, at 10 µM; hits give high values.
Assay [6] has the same target. Kind of assay: inhibitors of mouse TRPC4 channel, confirmation, cell-based, second round, Fluo4, HEK293 TRPC4beta/mu-opioid, 1 µM (AID 2637;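 active means calcium signal ratio cut to more than 3 SD under the fully stimulated control mean yet still positive, in both repeats and the primary screen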). The note with it: Fluo4 calcium flux, DAMGO, at 1 µM; hits give high values.
The target is the same in assay [7]. Kind of assay: mouse TRPC4 channel activators, dose response, cell-based, HEK293 TRPC4/mu-opioid, Fluo-4 calcium (AID 434937;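 active means primary screen activator hit with a dose response curve and TRPC4 channel activation at any tested dose; inactive means no activation, no dose response, or not a primary hit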).
Assay [8] has the same target. Put plainly: TRPC4 positive allosteric modulators, dose response, cell-based, HEK293 TRPC4/mu-opioid, Fluo-4 calcium, EC20 DAMGO (AID 434941;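 active means earlier screen potentiator hit that boosts the TRPC4 ion channel at some dose, with a dose response; inactive means no potentiation, no dose response, or not a prior hit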;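 further: calcium entry triggered by an EC20 dose of DAMGO at the co-expressed mu-opioid receptor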).
Assay [9] has the same target. Put plainly: mouse TRPC4 channel inhibitors, dose response, cell-based, HEK293 TRPC4/mu-opioid, Fluo-4 calcium (AID 434942;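 active means primary screen inhibitor hit that blocks the TRPC4 channel at some tested dose, yielding a dose curve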).
Assay [10] has as its target Short transient receptor potential channel 6 (Mus musculus) (UniProt Q61143). Kind of assay: inhibition of mouse TRPC6 channel, confirmation, selectivity assay for TRPC4 inhibitor project, cell-based, HEK293, membrane potential dye, duplicate (AID 434948;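 active means active in primary screen and both duplicates, each dropping signal beyond three positive-control SD with fluorescence still positive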). The note with it: HEK293 TRPC6, membrane potential dye fluorescence, at 10 µM, stimulated with maximal-effect acetylcholine; hits give high values.

The target is the same in assay [11]. Put plainly: activation of mouse TRPC6 channel, confirmation, selectivity assay for TRPC4 activator project, cell-based, HEK293, membrane potential dye, duplicate (AID 434950;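 active means membrane potential signal rise above negative control mean plus 3 SD in both duplicates, also active in the earlier TRPC4 screen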). The note with it: HEK293 TRPC6, membrane potential fluorescence, at 10 µM; hits give high values.
Assay [12] has the same target. Put plainly: TRPC6 potentiation by TRPC4 potentiator hits, confirmation, selectivity assay for TRPC4 potentiator project, HEK293 cells, membrane potential dye, duplicate (AID 434952;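 active means compound raising the membrane signal above positive-control mean plus 3 SD in both repeats, and a primary screen hit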). As to conditions: HEK293 TRPC6, membrane potential dye fluorescence, at 10 µM, maximal acetylcholine added after compound; hits give high values.
In assay [13] the target is Short transient receptor potential channel 4 (Mus musculus) (UniProt Q9QUQ5). Kind of assay: calcium flux activators in TRPC4/5HT1a cells, counter-screen for TRPC4 activator project, cell-based, second counter screen, HEK293 TRPC4/5HT1a, Fluo-4 (AID 434977;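 active means calcium signal rise above buffer-control mean plus 5 SD in both duplicates, and also a hit in the primary screen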;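 on activation: plate controls were assay buffer for no effect and maximal serotonin response for full effect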). The note with it: Fluo-4 calcium flux, at 10 µM; hits give high values.
Sequence of Short transient receptor potential channel 4 (Mus musculus) (Q9QUQ5 whole entry, looked up): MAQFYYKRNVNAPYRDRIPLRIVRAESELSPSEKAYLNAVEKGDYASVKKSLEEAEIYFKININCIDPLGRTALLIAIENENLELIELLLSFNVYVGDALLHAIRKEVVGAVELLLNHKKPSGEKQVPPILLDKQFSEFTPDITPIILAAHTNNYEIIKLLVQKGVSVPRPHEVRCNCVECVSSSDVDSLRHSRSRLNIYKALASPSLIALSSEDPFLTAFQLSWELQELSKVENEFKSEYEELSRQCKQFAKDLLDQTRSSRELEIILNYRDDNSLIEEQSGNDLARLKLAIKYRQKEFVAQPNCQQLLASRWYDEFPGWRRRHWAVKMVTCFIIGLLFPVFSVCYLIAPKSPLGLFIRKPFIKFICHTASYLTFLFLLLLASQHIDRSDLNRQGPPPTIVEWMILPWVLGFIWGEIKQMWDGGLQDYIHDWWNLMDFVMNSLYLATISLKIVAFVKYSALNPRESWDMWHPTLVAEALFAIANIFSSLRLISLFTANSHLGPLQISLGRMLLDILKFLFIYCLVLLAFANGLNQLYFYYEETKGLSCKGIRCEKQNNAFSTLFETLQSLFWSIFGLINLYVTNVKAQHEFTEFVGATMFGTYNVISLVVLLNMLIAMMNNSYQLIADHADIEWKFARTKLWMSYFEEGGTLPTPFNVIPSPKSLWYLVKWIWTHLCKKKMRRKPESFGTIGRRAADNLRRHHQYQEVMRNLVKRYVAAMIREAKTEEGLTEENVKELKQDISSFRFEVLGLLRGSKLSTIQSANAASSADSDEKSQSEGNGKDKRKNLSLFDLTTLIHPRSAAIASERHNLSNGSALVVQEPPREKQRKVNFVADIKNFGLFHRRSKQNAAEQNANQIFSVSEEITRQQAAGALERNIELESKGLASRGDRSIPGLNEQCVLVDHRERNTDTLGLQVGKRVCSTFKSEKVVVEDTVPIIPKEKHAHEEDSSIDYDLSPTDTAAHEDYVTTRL
Assay [14] can be described thus: calcium flux inhibitors in TRPC4/5HT1a cells, confirmation, counter-screen for TRPC4 inhibitor project, cell-based, second counter screen, HEK293 TRPC4/5HT1a, Fluo-4 (AID 434978;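 active means primary screen active whose calcium signal fell more than 3 SD beyond the full-serotonin control mean in both duplicate plates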;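 further: serotonin given first at submaximal then at maximal dose after compound preincubation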). The note with it: Fluo-4 calcium flux, at 10 µM, serotonin added to trigger calcium flux; hits give high values.
In assay [15] the test system is TRPC4 (mouse), co-expressed with 5HT1a in HEK293. Kind of assay: calcium flux potentiators in TRPC4/5HT1a cells, confirmation, counter-screen for TRPC4 potentiator project, cell-based, second counter screen, HEK293 TRPC4/5HT1a, Fluo-4 (AID 434979;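 active means signal rise over 3 SD above mean of control wells given weak agonist, in both repeats and first screen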). The note with it: Fluo-4 calcium flux, at 10 µM, serotonin added at its EC20 dose; hits give high values.
Assay [16] can be described thus: calcium flux activation in mu-opioid HEK293 cells, confirmation, counter-screen for TRPC4 activator project, cell-based, HEK293 mu-opioid receptor line (AID 449723;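 active means hit in primary screen, with calcium signal over 5 SD above buffer well mean in both duplicates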;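 further: counter screen cells carry the mu-opioid receptor alone and lack TRPC4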). As to conditions: Fluo-4 calcium fluorescence, at 10 µM; hits give high values.
Assay [17] can be described thus: calcium flux enhancement in mu-opioid HEK293 cells, confirmation, counter-screen for TRPC4 allosteric potentiator project, cell-based, HEK293 mu-opioid receptor line (AID 449724;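 active means calcium signal rise more than 3 SD above the low-dose agonist control mean, in both duplicate plates and the primary screen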;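 further: HEK293 cells carrying mu-opioid receptor only with no TRPC4 channel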). The note with it: Fluo-4 calcium flux, at 10 µM, compound added before EC20 DAMGO stimulus; hits give high values.

Sequence of Short transient receptor potential channel 6 (Mus musculus) (Q61143 whole entry, looked up): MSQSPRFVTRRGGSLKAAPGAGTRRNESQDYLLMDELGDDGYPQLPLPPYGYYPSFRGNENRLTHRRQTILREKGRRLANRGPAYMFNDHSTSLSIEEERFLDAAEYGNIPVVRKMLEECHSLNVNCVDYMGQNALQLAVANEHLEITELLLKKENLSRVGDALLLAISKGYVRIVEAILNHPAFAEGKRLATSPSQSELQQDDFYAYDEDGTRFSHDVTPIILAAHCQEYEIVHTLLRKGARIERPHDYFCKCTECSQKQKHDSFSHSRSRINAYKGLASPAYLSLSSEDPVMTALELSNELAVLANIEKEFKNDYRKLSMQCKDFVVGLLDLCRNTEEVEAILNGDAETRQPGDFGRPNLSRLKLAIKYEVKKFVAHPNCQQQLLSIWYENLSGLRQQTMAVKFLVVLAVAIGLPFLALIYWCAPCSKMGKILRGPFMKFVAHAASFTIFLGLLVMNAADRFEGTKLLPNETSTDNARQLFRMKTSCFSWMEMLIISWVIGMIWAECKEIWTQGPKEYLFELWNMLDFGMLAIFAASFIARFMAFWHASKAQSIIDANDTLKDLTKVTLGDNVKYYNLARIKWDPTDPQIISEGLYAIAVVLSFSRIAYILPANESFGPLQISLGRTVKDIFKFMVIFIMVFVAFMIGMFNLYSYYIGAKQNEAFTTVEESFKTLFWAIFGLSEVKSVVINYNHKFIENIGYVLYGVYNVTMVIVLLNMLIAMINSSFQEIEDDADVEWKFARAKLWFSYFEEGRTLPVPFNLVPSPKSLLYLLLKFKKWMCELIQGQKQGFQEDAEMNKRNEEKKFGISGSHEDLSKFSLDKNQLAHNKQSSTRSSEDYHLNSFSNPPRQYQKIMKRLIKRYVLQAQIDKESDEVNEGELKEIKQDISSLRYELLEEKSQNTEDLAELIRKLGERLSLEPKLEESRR

As for `COc1ccc(Br)cc1CN1CCC(N2CCCC2)CC1`, the result in assay [1], in assay [2], in assay [3], in [4], in assay [5] and in assay [6] was inactive. Also, the outcome in assay [7], in [8], in assay [9], in assay [10], in assay [11] and in assay [12] was inactive. The result in assay [13], in assay [14], in [16] and in [17] was inactive. For the same molecule, the potentiation in assay [15] was 13.5% (active).
Regarding `CN(C)CCCNc1nc(N)c([N+](=O)[O-])c(NCc2ccccc2)n1`, the result in assay [1], in assay [2], in assay [3], in assay [4], in assay [5] and in assay [6] was inactive. Also, the outcome in [7], in assay [8], in assay [9], in assay [10], in [11] and in assay [12] was inactive. Moreover, the outcome in assay [13], in [14], in [15], in assay [16] and in assay [17] was inactive.
Turning to `COc1ccc(CCNC(=O)C2CCN(C(=O)c3ccc(C(C)(C)C)cc3)CC2)cc1`, the result in [1], in assay [2], in assay [3], in assay [4], in assay [5] and in assay [6] was inactive. The outcome in assay [7], in [8], in assay [9], in assay [10], in assay [11] and in [12] was inactive. Besides, the result in assay [13], in [14], in assay [15], in assay [16] and in assay [17] was inactive.
For the molecule `O=[N+]([O-])c1c(Nc2cccc(O)c2)cc(Cl)c2nonc12`, the result in assay [1], in [2], in assay [3], in assay [4], in assay [5] and in [6] was inactive. For the same molecule, the result in assay [7], in [8], in [9], in [10], in assay [11] and in assay [12] was inactive. For the same molecule, the result in assay [13], in assay [14], in assay [15], in assay [16] and in assay [17] was inactive.
Regarding `CCOP(=O)(OCC)c1nc(-c2ccc(Cl)cc2Cl)oc1N1CCCCC1`, the result in assay [1], in assay [2], in [3], in assay [4], in assay [5] and in assay [6] was inactive. In addition, the outcome in assay [7], in assay [8], in [9], in assay [10], in assay [11] and in assay [12] was inactive. Also, the result in [13], in assay [14], in assay [16] and in [17] was inactive. In addition, the potentiation in assay [15] was 54.2% (active).
On to `Cc1cc(N2CCOCC2)nc(NCc2ccccc2)n1`, for which the result in assay [1], in assay [2], in [3], in assay [4], in assay [5] and in assay [6] was inactive. In addition, the result in assay [7], in assay [8], in assay [9], in [10], in [11] and in assay [12] was inactive. The result in [13], in assay [14], in assay [15], in assay [16] and in assay [17] was inactive.
In the case of `O=[N+]([O-])c1ccc(CN2CCN(c3nc4ccccc4s3)CC2)cc1`, the result in assay [1], in assay [2], in assay [3], in [5], in assay [6] and in assay [7] was inactive. Besides, the outcome in assay [8], in [9], in [10], in [11], in assay [12] and in [13] was inactive. Besides, the outcome in assay [14], in [16] and in assay [17] was inactive. Besides, the potentiation is 7% (active) in assay [4] and 17.5% (active) in assay [15].
Regarding `O=S(=O)(Cc1ccccc1)N1CCC(c2nc(-c3cccs3)no2)CC1`, the result in [1], in assay [2], in [3], in [5], in assay [6] and in [7] was inactive. In addition, the outcome in assay [8], in assay [9], in assay [10], in [11], in assay [12] and in assay [13] was inactive. Moreover, the outcome in [14], in [16] and in [17] was inactive. Also, the potentiation in assay [4] is 13% (active); in [15] it was 11.4% (active).
Regarding `CCCCCCCCCCOC(=O)Cn1c(COc2ccccc2)[n+](C)c2ccccc21`, the outcome in [1], in assay [2], in assay [3], in assay [4], in [5] and in [6] was inactive. For the same molecule, the result in [7], in assay [8], in [9], in [10], in assay [11] and in assay [12] was inactive. Further, the result in [13], in assay [14], in assay [15], in assay [16] and in assay [17] was inactive.
With `COc1cc(OC)c2c(-c3ccccc3)cc(=O)oc2c1C(CCN1CCCCC1)c1ccc(N(C)C)cc1` (stereo not given), the activation was 82% (active) in [1] and 38.3% (active) in assay [13]. Besides, the outcome in assay [2], in assay [3], in [4], in assay [5], in [6] and in [7] was inactive. The result in [8], in assay [9], in assay [10], in assay [11], in assay [12] and in [14] was inactive. The result in [15], in [16] and in assay [17] was inactive.
Consider `CCCCN1C(=O)C(=O)N(CC(=O)Nc2cc(OCC)c(N3CCOCC3)cc2OCC)C1=O`, for which the result in assay [1], in assay [2], in [3], in assay [4], in assay [5] and in assay [6] was inactive. The result in assay [7], in assay [8], in assay [9], in [10], in assay [11] and in [12] was inactive. Moreover, the outcome in assay [13], in assay [14], in assay [15], in assay [16] and in [17] was inactive.
`C=CCOc1ccc(Br)cc1/C=N/O`: the outcome in [1], in assay [2], in assay [3], in [4], in assay [5] and in assay [6] was inactive. Further, the outcome in [7], in assay [8], in assay [9], in [10], in assay [11] and in assay [12] was inactive. Further, the outcome in assay [13], in [14], in assay [15], in assay [16] and in [17] was inactive.
`CC(C)CCn1c(Sc2nc3ccccc3o2)nc2c1c(=O)[nH]c(=O)n2C`: the result in assay [1], in assay [2], in assay [3], in assay [5], in assay [6] and in assay [7] was inactive. Further, the outcome in [8], in [9], in assay [10], in assay [11], in assay [12] and in assay [13] was inactive. Also, the result in [14], in [16] and in assay [17] was inactive. In addition, the values for the potentiation in assay [4] and in [15] were 13% (active) and 45% (active), respectively.
On to `COc1ccc(-c2cc(C(F)(F)F)nc(N3CCN(C)CC3)n2)cc1`, for which the outcome in assay [1], in assay [2], in assay [3], in [4], in assay [5] and in assay [6] was inactive. Further, the outcome in assay [7], in assay [8], in assay [9], in assay [10], in assay [11] and in [12] was inactive. For the same molecule, the outcome in assay [13], in [14], in assay [16] and in assay [17] was inactive. For the same molecule, the potentiation in assay [15] is 14.5% (active).
Regarding `O=C(C1CCCN(Cc2cccc(Cl)c2)C1)N1CCCCC1` (stereo not given), the outcome in assay [1], in assay [2], in assay [3], in assay [4], in [5] and in assay [6] was inactive. The result in assay [7], in assay [8], in assay [9], in [10], in [11] and in assay [12] was inactive. Also, the result in assay [13], in assay [14], in [15], in assay [16] and in assay [17] was inactive.

These data come from PubChem BioAssay.
